# Source: PubChem BioAssay AID588674 (Broad Institute, 2011)
# The campaign covered roughly 360,000 compounds. About 1,800 (0.5%) were called active. For the sample, actives were picked, then their nearest neighbours and some compounds at random. Unmarked numbers belong to inactive results.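 How the source made its calls: active means mean inhibition of at least 75% with every replicate also reaching 75%; inconclusive means mean inhibition at least 75% but some replicate below; inactive means mean inhibition below 75%.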
# Assay: Shn3 3'UTR reporter decrease in osteoblasts – cell-based, Clone20 osteoblasts, firefly luciferase, set 2, Schnurri-3 inhibitor project, primary screen (AID 588674);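 further: 0% = median of neutral control wells and 100% = pilot-screen positive control compound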
# Conditions: Clone20 osteoblast Shn3 3'UTR firefly luciferase, 24 h; at 12.5 µM; hits give high values
row,Structure (SMILES),inhibition
1,CCCCc1ccc(NC(=S)N2CCCC(CO)C2)cc1 (stereo not given),-84.4%
2,Cc1ccccc1C(=O)N1CCN(c2ccc(NC(=O)c3cccs3)cc2)CC1,23.5%
3,Cc1cc(C)nc(N/N=C/c2c(CO)cnc(C)c2O)n1,39%
4,COc1ccc(C(=O)NCc2ccc(Cl)cc2)cc1S(=O)(=O)N1CCCC1,-1.61%
5,CCc1ccc(N2CC(O)=C(c3nc4ccccc4c(=O)[nH]3)C2=N)cc1,-17%
6,O=C(CCS(=O)(=O)c1ccccc1)Nc1nc2c(s1)CCCC2,84.1% (active)
7,Cc1ccccc1N1CCN(CCCN2C(=O)C3CCCCN3C2=O)CC1 (stereo not given),2.03%
8,O=C(CCCCCn1c(=S)[nH]c2cc3c(cc2c1=O)OCO3)N1CCN(c2ccc(F)cc2)CC1,8.75%
9,COc1cc(C(O)c2nc(-c3cccc(C(=O)O)c3)cs2)ccc1F (stereo not given),-16.5%
10,Cc1csc(NC(=O)CSc2nc(=O)cc(N)n2-c2ccc(F)cc2)n1,-11%
11,COc1cc(CNc2ncnc3c2ncn3[C@H]2CN(Cc3cccs3)C[C@@H](CO)O2)cc(OC)c1OC,-5.77%
12,CN(C)C=NC(=O)c1cccn1-c1ncc(C(F)(F)F)cc1Cl,-4.23%
13,CSc1ccccc1NC(=O)c1ccc2c(c1)CCN2S(C)(=O)=O,-16.4%
14,CC1(C(=O)NS(=O)(=O)c2cccc(OC(F)F)c2)CCN1C(=O)C1CC1 (stereo not given),-7.16%
15,COc1ccccc1C(=O)Nc1ccnn1C1CCN(C(=O)C(C)(C)C)CC1,-5.61%
16,CN(C)CCNC(=O)c1ccc(Cl)c2cc3ccccc3nc12,94.1% (active)
17,CCn1nc(C)c(CNC(=O)C2CCC(=O)N(Cc3cccc(F)c3)C2)c1C (stereo not given),-6.25%
18,Cc1ccsc1CNn1cnnc1SCc1ccccc1F,5.38%
19,COc1ccc(CNc2ncnc3ccccc23)cc1,86.1% (active)
20,Cc1ccc(NC(=O)CN(C)CC(=O)Nc2cccc(F)c2)cc1[N+](=O)[O-],90.8% (active)

row,Structure (SMILES),inhibition
1,CC(=O)Nc1ccc(NC(=O)C(C)OC(=O)C2CC(=O)N(CCc3ccccc3)C2)cc1 (stereo not given),-14.3%
2,COc1ccc2cc(C3=CC(=O)C[C@H](c4ccc5c(c4)OCO5)C3)ccc2c1,-45.2%
3,COc1ccc(OC)c(NC(=O)c2cc(-c3cc(F)ccc3OCC3CCCO3)n[nH]2)c1 (stereo not given),86.3% (active)
4,CN(CC(=O)Nc1cccc(F)c1)C(=O)C1=COCCO1,-7.61%
5,Cc1cc(=O)oc2c3c(cc(OCC(=O)NCC(O)c4ccccc4)c12)OC(C)(C)CC3 (stereo not given),0.998%
6,Cc1noc(C)c1COC(=O)Cn1c(C)nc2ccccc21,6.2%
7,COc1ccccc1-n1c(SCC(=O)Nc2cccc(C(=O)O)c2)nnc1-c1ccccc1O,-11.2%
8,O=S1(=O)CC(N2CCN(c3ccccn3)CC2)CN1Cc1ccc(F)cc1 (stereo not given),11.2%
9,C=CCOc1nc2c(c(=O)n(C)c(=O)n2C)n1Cc1ccc(Cl)cc1Cl,86.3% (active)
10,Cc1ccc(-n2c(=O)c(C#N)cc3c(=O)n4ccccc4nc32)cc1C,6.55%
11,Cc1cccc(NC(=O)Cn2cc(C(=O)c3ccco3)c3ccccc32)c1,76.4%
12,O=C1C=C(c2ccnc3cc(Cl)ccc23)C[C@@H](c2ccc3c(c2)OCO3)C1,85.5% (active)
13,COc1ccccc1NC(=O)C(C)OC(=O)c1ccc(-n2cnnn2)cc1 (stereo not given),1.76%
14,C/C(=N\NC(=O)C1(C)CC1(Br)Br)c1ccc(C)cc1C (stereo not given),8.35%
15,c1ccc(-c2nccc(-c3ccc(-n4cnc5ccccc54)cc3)n2)nc1,11.2%
16,NC(c1ccccc1)c1csc(NC(=O)Nc2cccc(C(F)(F)F)c2)n1 (stereo not given),23%
17,CN(C)C(=O)CCc1ccc2c3c([nH]c2c1)[C@]1(C)[C@@H](C(=O)N2CCOCC2)C[C@H](CC(=O)NCCc2ccccn2)C(=O)N1CC3,-11.8%
18,COc1ccc2c(c1OC)C(=O)OC2Nc1nc(-c2ccccc2)cs1 (stereo not given),89.4% (active)
19,COc1ccc2c(c1)c(=Cc1ccc(N(C)C)cc1)c1cc(-c3ccccc3)[n+](C)n12,92.6% (active)
20,COC(=O)c1c(NC(=O)c2ccc(S(=O)(=O)N3CCOCC3)cc2)sc2c1CCN(C(C)C)C2,-14%

row,Structure (SMILES),inhibition
1,COc1ccc(-c2csc3ncnc(N4CCN(S(=O)(=O)c5ccccc5C#N)CC4)c23)cc1,-3.1%
2,CC12CCC(=O)C=C1CCC1C2C(O)CC2(C)C1CCC2(O)C(O)CO (stereo not given),4.53%
3,CCCN(CCC)CCNC(=O)c1cc2c(C)nc3ccccc3c2o1,24.7%
4,O=c1cc(CN2CCCCCCC2)c2c(ccc3ccccc32)o1,21.3%
5,Cc1ccc(-c2nc3ccc(Cl)cn3c2Cc2ccccc2)cc1,-75.7%
6,COc1ccccc1/C=C/C=N/n1c(-c2ccc(Cl)cc2Cl)n[nH]c1=S,-1.5%
7,O=C(CN1C(=O)NC2(CCOc3ccccc32)C1=O)NCc1ccc(F)cc1 (stereo not given),-2.61%
8,COc1ccc(CC(N)c2csc(NC(=O)Cc3ccccc3)n2)cc1 (stereo not given),-16.8%
9,Cc1cc(C)nc(S/C=C/C(=O)c2ccccc2)n1,95.6% (active)
10,CC1=C(C(=O)N2CCOCC2)CC(CC(=O)NCc2ccco2)C(=O)N1Cc1ccc(F)cc1 (stereo not given),-16.3%
11,COC(=O)CN1C(=O)C(C)(C)Oc2ccc(C(=O)Nc3cccc(OC)c3)cc21,3.92%
12,O=C(CN1C(=O)NC2(CCOc3ccccc32)C1=O)Nc1cccc([N+](=O)[O-])c1 (stereo not given),89.4% (active)
13,Cn1nccc1C(=O)NC1CCCc2c1cnn2-c1ccccc1F (stereo not given),90.2% (active)
14,Cc1c(Cl)c([N+](=O)[O-])nn1Cc1ccc(C(=O)N/N=C\c2cc(Cl)ccc2O)o1,92.8% (active)
15,COCc1c(C(=O)N/N=C\c2cccnc2)nnn1-c1nonc1N,9.7%
16,O=C(NC(=S)Nc1ccc(Br)cc1F)C1CCCCC1,-15.2%
17,CCOC(=O)c1c(C)[nH]c(C2=NNC(=NC(C)COC)SC2)c1C (stereo not given),-21.6%
18,C[C@@H]1C[C@@H]2O[C@H]2/C=C\C=C\C(=O)Cc2c(Cl)c(O)cc(O)c2C(=O)O1,86.9% (active)
19,Cc1c(CC(=O)NCC(=O)NCC(=O)O)c(=O)oc2cc3oc4c(c3cc12)CCCC4,-25.9%
20,CCn1nc(C(=O)Nc2ccc(N3CCOCC3)cc2)c2ccccc2c1=O,5.09%
